Measured values taken from the supplement of paper PMC7411054.
Counter-ions that a name gives are not always drawn.

Legend:
Settings in all cases: treatment time: 24 h
A549-ACTB-RAB5A [1] = test: phenotypically active (imaging signature differs from DMSO and reproducible) at any of 0.3-9 uM (binary (1 = active, 0 = inactive)); higher = active
How it was run: (§1)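 Fifteen gene-edited A549, HepG2 and WPMY1 reporter lines (BFP segmentation plus GFP and RFP/FusionRed markers) were treated at 0.3, 1, 3 or 9 µM for 24 h, four wells each, then imaged live. Live-cell features per well were normalised to DMSO control wells. Deviation required ≥3 of 4 wells beyond the 95th percentile of DMSO Euclidean distances, and reproducibility required median replicate Pearson correlation above the 95th percentile of non-replicates. Phenotypic activity needed both criteria.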

A549-CANX-COX4 [2] = test: as above
How it was run: as §1

A549-GM130-SQSTM1 [3] = test: as above
How it was run: as §1

A549-TP53BP1-CLTA [4] = test: as above
How it was run: as §1

A549-TUBA1B-RELA [5] = test: as above
How it was run: as §1

HepG2-ACTB-RAB5A = test: as above
How it was run: as §1

HepG2-CANX-COX4 = test: as above
How it was run: as §1

HepG2-GM130-SQSTM1 = test: as above
How it was run: as §1

HepG2-TP53BP1-CLTA = test: as above
How it was run: as §1

HepG2-TUBA1B-RELA = test: as above
How it was run: as §1

WPMY1-ACTB-RAB5A = test: as above
How it was run: as §1

WPMY1-CANX-COX4 = test: as above
How it was run: as §1

WPMY1-GM130-SQSTM1 = test: as above
How it was run: as §1

WPMY1-TP53BP1-CLTA = test: as above
How it was run: as §1

WPMY1-TUBA1B-RELA = test: as above
How it was run: as §1

A549-ACTB-RAB5A [6] = test: lowest phenotypically active concentration; higher = less potent
How it was run: as §1

A549-CANX-COX4 [7] = test: as above
How it was run: as §1

A549-GM130-SQSTM1 [8] = test: as above
How it was run: as §1

A549-TP53BP1-CLTA [9] = test: as above
How it was run: as §1

A549-TUBA1B-RELA [10] = test: as above
How it was run: as §1

Structure (SMILES) | phenotypically active (A549-ACTB-RAB5A [1]) | phenotypically active (A549-CANX-COX4 [2]) | phenotypically active (A549-GM130-SQSTM1 [3]) | phenotypically active (A549-TP53BP1-CLTA [4]) | phenotypically active (A549-TUBA1B-RELA [5]) | phenotypically active (HepG2-ACTB-RAB5A) | phenotypically active (HepG2-CANX-COX4) | phenotypically active (HepG2-GM130-SQSTM1) | phenotypically active (HepG2-TP53BP1-CLTA) | phenotypically active (HepG2-TUBA1B-RELA) | phenotypically active (WPMY1-ACTB-RAB5A) | phenotypically active (WPMY1-CANX-COX4) | phenotypically active (WPMY1-GM130-SQSTM1) | phenotypically active (WPMY1-TP53BP1-CLTA) | phenotypically active (WPMY1-TUBA1B-RELA) | lowest phenotypically active concentration (A549-ACTB-RAB5A [6]) | lowest phenotypically active concentration (A549-CANX-COX4 [7]) | lowest phenotypically active concentration (A549-GM130-SQSTM1 [8]) | lowest phenotypically active concentration (A549-TP53BP1-CLTA [9]) | lowest phenotypically active concentration (A549-TUBA1B-RELA [10])
Nc1ncnc2c1ncn2[C@H]1O[C@@H](C(=O)N2CCN(CC(=O)Nc3cccc4c3CNC4=O)CC2)[C@H](O)[C@@H]1O | 0 (inactive) | 0 (inactive) | 0 (inactive) | 0 (inactive) | 0 (inactive) | 0 (inactive) | 0 (inactive) | 0 (inactive) | 0 (inactive) | 0 (inactive) | 0 (inactive) | 0 (inactive) | 0 (inactive) | 0 (inactive) | 0 (inactive) |  |  |  |  | 
O=C(O)c1cccc(C(=O)O)n1 [2,6-Pyridinedicarboxylic Acid] | 0 (inactive) | 0 (inactive) | 0 (inactive) | 0 (inactive) | 0 (inactive) | 0 (inactive) | 0 (inactive) | 0 (inactive) | 0 (inactive) | 0 (inactive) | 0 (inactive) | 0 (inactive) | 0 (inactive) | 0 (inactive) | 0 (inactive) |  |  |  |  | 
CN(C)CCCSc1ccccc1NC(=O)/C=C/c1ccccc1 [Cinanserin hydrochloride] | 0 (inactive) | 0 (inactive) | 0 (inactive) | 0 (inactive) | 0 (inactive) | 0 (inactive) | 0 (inactive) | 0 (inactive) | 0 (inactive) | 0 (inactive) | 0 (inactive) | 0 (inactive) | 0 (inactive) | 0 (inactive) | 0 (inactive) |  |  |  |  | 
O=C(Nc1cc(C(F)(F)F)cc(C(F)(F)F)c1)c1cnc(Cl)nc1C(F)(F)F | 0 (inactive) | 0 (inactive) | 0 (inactive) | 0 (inactive) | 0 (inactive) | 0 (inactive) | 0 (inactive) | 0 (inactive) | 0 (inactive) | 0 (inactive) | 0 (inactive) | 0 (inactive) | 0 (inactive) | 0 (inactive) | 0 (inactive) |  |  |  |  | 
CO/N=C/C1=CCCN(C)C1 [Milameline hydrochloride] | 0 (inactive) | 0 (inactive) | 0 (inactive) | 0 (inactive) | 0 (inactive) | 0 (inactive) | 0 (inactive) | 0 (inactive) | 0 (inactive) | 0 (inactive) | 0 (inactive) | 0 (inactive) | 0 (inactive) | 0 (inactive) | 0 (inactive) |  |  |  |  | 
NC(=O)c1cccnc1 [Nicotinamide] | 0 (inactive) | 0 (inactive) | 0 (inactive) | 0 (inactive) | 0 (inactive) | 0 (inactive) | 0 (inactive) | 0 (inactive) | 0 (inactive) | 0 (inactive) | 0 (inactive) | 0 (inactive) | 0 (inactive) | 0 (inactive) | 0 (inactive) |  |  |  |  | 
COc1cc2c(cc1OC)CC(=O)N(CCCN(C)C[C@H]1Cc3cc(OC)c(OC)cc31)CC2 [ivabridine] | 0 (inactive) | 0 (inactive) | 0 (inactive) | 0 (inactive) | 0 (inactive) | 0 (inactive) | 0 (inactive) | 0 (inactive) | 0 (inactive) | 0 (inactive) | 0 (inactive) | 0 (inactive) | 0 (inactive) | 0 (inactive) | 0 (inactive) |  |  |  |  | 
NS(=O)(=O)c1cc2c(cc1Cl)N=C(CSCc1ccccc1)NS2(=O)=O [benzthiazide] | 0 (inactive) | 0 (inactive) | 0 (inactive) | 0 (inactive) | 0 (inactive) | 0 (inactive) | 0 (inactive) | 0 (inactive) | 0 (inactive) | 0 (inactive) | 0 (inactive) | 0 (inactive) | 0 (inactive) | 0 (inactive) | 0 (inactive) |  |  |  |  | 
CCCCN1CCCCC1C(=O)Nc1c(C)cccc1C (configuration not stated) [bupivacaine] | 0 (inactive) | 0 (inactive) | 0 (inactive) | 0 (inactive) | 0 (inactive) | 0 (inactive) | 0 (inactive) | 0 (inactive) | 0 (inactive) | 0 (inactive) | 0 (inactive) | 0 (inactive) | 0 (inactive) | 0 (inactive) | 0 (inactive) |  |  |  |  | 
C[C@@H]1C[C@H]2[C@@H]3C[C@H](F)C4=CC(=O)C=C[C@]4(C)[C@@]3(F)[C@@H](O)C[C@]2(C)[C@@]1(O)C(=O)COC(=O)C(C)(C)C [flumethasone pivalate] | 1 (active) | 1 (active) | 1 (active) | 1 (active) | 1 (active) | 0 (inactive) | 0 (inactive) | 0 (inactive) | 0 (inactive) | 0 (inactive) | 0 (inactive) | 0 (inactive) | 0 (inactive) | 0 (inactive) | 0 (inactive) | ≤ 0.3 µM | ≤ 0.3 µM | ≤ 0.3 µM | ≤ 0.3 µM | ≤ 0.3 µM
FC(F)(F)c1ccc(/C=C/c2nc(COc3ccc(CCCCn4ccnn4)cc3)co2)cc1 | 1 (active) | 1 (active) | 1 (active) | 1 (active) | 1 (active) | 1 (active) | 1 (active) | 1 (active) | 1 (active) | 1 (active) | 0 (inactive) | 0 (inactive) | 0 (inactive) | 0 (inactive) | 0 (inactive) | ≤ 0.3 µM | ≤ 0.3 µM | ≤ 0.3 µM | ≤ 0.3 µM | ≤ 0.3 µM
COc1ccc2c(NC(=O)Nc3cccc(C(F)(F)F)n3)ccnc2c1 | 1 (active) | 1 (active) | 1 (active) | 1 (active) | 1 (active) | 1 (active) | 1 (active) | 1 (active) | 1 (active) | 1 (active) | 1 (active) | 1 (active) | 1 (active) | 1 (active) | 0 (inactive) | ≤ 0.3 µM | 9 µM | 3 µM | 9 µM | 3 µM
C[C@@H]1O[C@@H](OC[C@H]2O[C@@H](Oc3c(-c4ccc(O)c(O)c4)oc4cc(O)cc(O)c4c3=O)[C@H](O)[C@@H](O)[C@@H]2O)[C@H](O)[C@H](O)[C@H]1O [Quercétine-3-rutinoside] | 1 (active) | 0 (inactive) | 0 (inactive) | 0 (inactive) | 0 (inactive) | 0 (inactive) | 0 (inactive) | 0 (inactive) | 0 (inactive) | 0 (inactive) | 0 (inactive) | 0 (inactive) | 0 (inactive) | 0 (inactive) | 0 (inactive) | 9 µM |  |  |  | 
C=C[C@H]1[C@H](O[C@@H]2O[C@H](CO)[C@@H](O)[C@H](O)[C@H]2O)OC=C2C(=O)NCC[C@H]21 [Bakankosine] | 0 (inactive) | 0 (inactive) | 0 (inactive) | 0 (inactive) | 0 (inactive) | 0 (inactive) | 0 (inactive) | 0 (inactive) | 0 (inactive) | 0 (inactive) | 0 (inactive) | 0 (inactive) | 0 (inactive) | 0 (inactive) | 0 (inactive) |  |  |  |  | 
CC1(C)O[C@@H]2C[C@H]3[C@@H]4C[C@H](F)C5=CC(=O)CC[C@]5(C)[C@H]4[C@@H](O)C[C@]3(C)[C@]2(C(=O)CO)O1 [flurandrenolide] | 1 (active) | 1 (active) | 1 (active) | 1 (active) | 1 (active) | 0 (inactive) | 0 (inactive) | 0 (inactive) | 0 (inactive) | 0 (inactive) | 0 (inactive) | 0 (inactive) | 0 (inactive) | 0 (inactive) | 0 (inactive) | ≤ 0.3 µM | ≤ 0.3 µM | ≤ 0.3 µM | ≤ 0.3 µM | ≤ 0.3 µM
O=C1NC(=O)C(c2ccccc2[N+](=O)[O-])=C1Nc1ccc(O)c(Cl)c1 | 1 (active) | 1 (active) | 1 (active) | 1 (active) | 1 (active) | 1 (active) | 1 (active) | 1 (active) | 1 (active) | 1 (active) | 1 (active) | 0 (inactive) | 0 (inactive) | 0 (inactive) | 0 (inactive) | 9 µM | 9 µM | 9 µM | 9 µM | 9 µM
Nc1nc(OCC2CCCCC2)c2nc[nH]c2n1 | 1 (active) | 0 (inactive) | 0 (inactive) | 0 (inactive) | 0 (inactive) | 0 (inactive) | 0 (inactive) | 0 (inactive) | 0 (inactive) | 0 (inactive) | 0 (inactive) | 0 (inactive) | 0 (inactive) | 0 (inactive) | 0 (inactive) | 9 µM |  |  |  | 
C#Cc1cccc(Nc2ncnc3cc(OCCOC)c(OCCOC)cc23)c1 [erlotinib] | 1 (active) | 1 (active) | 1 (active) | 1 (active) | 1 (active) | 1 (active) | 1 (active) | 1 (active) | 1 (active) | 1 (active) | 0 (inactive) | 0 (inactive) | 0 (inactive) | 0 (inactive) | 0 (inactive) | ≤ 0.3 µM | 3 µM | 3 µM | 1 µM | 1 µM
CCC(=O)OCC(=O)[C@@]1(OC(=O)CC)[C@@H](C)C[C@H]2[C@@H]3CCC4=CC(=O)C=C[C@]4(C)[C@@]3(Cl)[C@@H](O)C[C@@]21C [beclomethasone-dipropionate] | 1 (active) | 1 (active) | 1 (active) | 1 (active) | 1 (active) | 0 (inactive) | 0 (inactive) | 0 (inactive) | 0 (inactive) | 0 (inactive) | 0 (inactive) | 0 (inactive) | 0 (inactive) | 0 (inactive) | 0 (inactive) | ≤ 0.3 µM | ≤ 0.3 µM | ≤ 0.3 µM | ≤ 0.3 µM | ≤ 0.3 µM
C[C@]12CCC(=O)C=C1CC[C@@H]1[C@@H]2[C@@H](O)C[C@@]2(C)[C@H]1CC[C@]2(O)C(=O)CO [hydrocortisone] | 1 (active) | 1 (active) | 1 (active) | 1 (active) | 1 (active) | 0 (inactive) | 0 (inactive) | 0 (inactive) | 0 (inactive) | 0 (inactive) | 0 (inactive) | 0 (inactive) | 0 (inactive) | 0 (inactive) | 0 (inactive) | ≤ 0.3 µM | ≤ 0.3 µM | ≤ 0.3 µM | ≤ 0.3 µM | ≤ 0.3 µM
Cc1cc(Nc2cc(N3CCN(C)CC3)nc(Sc3ccc(NC(=O)C4CC4)cc3)n2)[nH]n1 | 1 (active) | 1 (active) | 1 (active) | 1 (active) | 1 (active) | 1 (active) | 1 (active) | 1 (active) | 1 (active) | 1 (active) | 1 (active) | 1 (active) | 1 (active) | 1 (active) | 1 (active) | ≤ 0.3 µM | ≤ 0.3 µM | ≤ 0.3 µM | ≤ 0.3 µM | ≤ 0.3 µM
CCCSc1nc2c(c(=O)n1-c1ccccc1)SCC2 | 0 (inactive) | 0 (inactive) | 0 (inactive) | 0 (inactive) | 0 (inactive) | 0 (inactive) | 0 (inactive) | 0 (inactive) | 0 (inactive) | 0 (inactive) | 0 (inactive) | 0 (inactive) | 0 (inactive) | 0 (inactive) | 0 (inactive) |  |  |  |  | 
